Test results: PubChem BioAssay (NCI)
This is part of a sample that, as a whole, favours compounds with a hit. Of some 83,000 tested, about 20% had one in any assay.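 Each cell line was grown in a 96-well plate and treated with one concentration of compound for 48 hours. Values below 10 were considered active.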 Activity calls are given as the source filed them.

What was measured:
Experiment in all cases: NCI-60 one-dose screen, 48 h (100 = growth as untreated, 0 = no growth, -100 = all killed)
Settings in all cases: 10 µM unless noted
[1] = test system: SR leukemia
[2] = test system: RPMI-8226 leukemia
[3] = test system: OVCAR-8 ovarian
[4] = test system: OVCAR-5 ovarian
[5] = test system: OVCAR-4 ovarian
[6] = test system: SK-OV-3 ovarian
[7] = test system: IGROV1 ovarian
[8] = test system: HS 578T breast
[9] = test system: NCI/ADR-RES ovarian
[10] = test system: OVCAR-3 ovarian

Measured: growth

O=C(O[C@@H]1Cc2c(O)cc(O)cc2O[C@@H]1c1cc(O)c(O)c(O)c1)c1cc(O)c2c(c1)OCO2
inactive: [1] 72.1% | [2] 99.8% | [3] 103% | [4] 97% | [5] 99.8% | [6] 103% | [7] 107% | [8] 98.1% | [9] 97.5%

Cc1cc(N2CCN(C)CC2)nc(N(CCNc2ccnc3cc(Cl)ccc23)Cc2ccco2)n1
inactive: [3] 65.8% | [4] 73.3% | [5] 55.7% | [6] 91.5% | [7] 18.5% | [8] 68.7% | [9] 38.7%
active: [1] -22.1% | [2] -3.89%

CCCNc1nc(N(C)O)nc(N(C)O)n1
inactive: [1] 32.1% | [2] 38.1% | [3] 26.5% | [4] 64% | [5] 19.2% | [6] 45.2% | [7] 36.9% | [8] 71% | [9] 16.9%

CC(=O)n1c(/C(C#N)=C/c2ccc(N(C)C)cc2)cc2ccccc21
active: [10] 8.84%
inactive: [1] 26.8% | [2] 16.2% | [3] 40.3% | [4] 60.7% | [6] 34.8% | [7] 40.3% | [8] 11.9% | [9] 16.7%

CCN1CCN(C(=O)[C@]23CCC(C)(C)C[C@H]2C2=CC[C@@H]4[C@@]5(C)CC/C(=N/O)C(C)(C)[C@@H]5CC[C@@]4(C)[C@]2(C)CC3)CC1
active: [1] 0.702% | [5] -20.5%
inactive: [2] 16.6% | [3] 56.9% | [4] 78.1% | [6] 105% | [7] 68% | [8] 84.2% | [9] 60.1%

Cc1ccccc1-c1nc(C(Cl)Cl)nc2cc(-c3ccccc3)nn12
inactive: [1] 50.2% | [2] 61.6% | [3] 86.9% | [4] 96.4% | [5] 77.5% | [7] 59.9% | [10] 28.3% | [8] 70% | [9] 65.3%

COc1ccc(C(=O)c2cc(OC)c(OC)c(OC)c2)cc1/C=C/C(=O)c1cc(OC)c(OC)c(OC)c1
inactive: [1] 43.2% | [2] 67% | [3] 86.7% | [4] 88.7% | [6] 105% | [7] 95.9% | [10] 99.3% | [8] 82.4% | [9] 81.1%

C=C(C)[C@@H]1CC[C@]2(C)[C@H](CC[C@@H]3[C@H]4[C@H]5OC[C@@]4(CCC5(C)C)CC[C@]32C)[C@@]1(C)CCCN
inactive: [3] 57.8% | [4] 50.6% | [6] 104% | [7] 54.3% | [10] 76.6% | [8] 109% | [9] 73.8%
active: [1] -0.922% | [2] 1.46%

COc1cc2[nH]c(C(=O)c3cc(OC)c(OC)c(OC)c3)c(N)c2cc1C#CCO
inactive: [2] 26.8% | [3] 31.7% | [4] 15.9% | [6] 18.3% | [7] 22.9% | [8] 19.8% | [9] 37.8%
active: [1] 0.173% | [10] -17.8%

CC(CNc1nc(Nc2ccc(Cl)c(Cl)c2)nc(C(Cl)(Cl)Cl)n1)N(C)C (stereo not given)
inactive: [4] 33.7% | [6] 25.9%
active: [1] -42.6% | [2] -12.5% | [3] -50.8% | [7] -5.99% | [10] -67.8% | [8] -20.8% | [9] -23.6%

CN(C)c1ccc(N=C2C=CC(=O)C=C2)cc1
active: [10] -14.8%
inactive: [1] 25.9% | [2] 61.1% | [3] 81.7% | [4] 120% | [6] 99.7% | [7] 96.5% | [8] 72.5% | [9] 90.8%

C=C(C)[C@@H]1CC[C@]2(C(=O)N3CCCNCC3)CC[C@]3(C)[C@H](CC[C@@H]4[C@@]5(C)CCC(=O)C(C)(C)[C@@H]5CC[C@]43C)[C@@H]12
active: [1] 8.04%
inactive: [2] 92% | [3] 95.6% | [4] 106% | [6] 106% | [7] 93.6% | [10] 98.8% | [8] 94.2% | [9] 91.8%

Oc1ccccc1/C=N\NC(=S)Nc1ccc(F)cc1
active: [9] -2.4%
inactive: [1] 11.5% | [2] 41.1% | [3] 21.9% | [4] 55% | [6] 33.8% | [7] 20% | [10] 34.4% | [8] 32.5%

COc1cc2c(cc1-c1c(C)noc1C)ncc1nc(C3CC3)n([C@H](C)COC(F)F)c12
active: [6] 1.36% | [8] 8.14%
inactive: [1] 25.5% | [2] 17.8% | [3] 46.3% | [4] 84.2% | [7] 58.6% | [10] 42% | [9] 40.1%

N#CC1C(=N)Cc2ccccc2-c2ccccc21 (stereo not given)
active: [9] 1.44%
inactive: [1] 26.7% | [2] 52.3% | [3] 63.1% | [4] 88.3% | [6] 66.7% | [7] 45.7% | [10] 41.6% | [8] 36.5%
